Data taken from PubChem BioAssay AID932 (The Scripps Research Institute Molecular Screening Center, 2007).
The campaign covered roughly 200,000 compounds. About 5,100 (2.5%) were called active. The full list was thinned out, with actives kept by preference. Unmarked numbers belong to inactive results.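 How the source made its calls: active means activation above the screen-wide mean activation plus 3 SD (cut at about 130% in these data); inactive means the rest.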

Assay: potentiators of IFN-gamma driven STAT1 reporter – cell-based, HTS, luciferase reporter, primary screen (AID 932);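 further: raw ratio to IFN-gamma control signal so 100% means no change and 0% no light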
Conditions: NIH 3T3 STAT1-luciferase reporter, luminescence, at 5.5 µM, hits give high values, 100% = IFN-gamma alone, no compound

Row | SMILES | activation (% of control)
1 | Cc1ccc(/C=C/C(=O)Nc2ccc([N+](=O)[O-])c(NC(=O)/C=C/c3ccc(C)o3)c2)o1 | 101%
2 | O=C(NCc1ccccc1Cl)c1csc2c1CCCCC2 | 107%
3 | COc1ccc(C(=O)Nc2ccc(S(=O)(=O)NC(C)C)cc2)cc1 | 93.8%
4 | COc1ccc(/C=N/NC(=O)C(C)N(c2ccc(OC)cc2)S(C)(=O)=O)cc1 (configuration not stated) | 100%
5 | CCCCn1c(=O)c(C(C)=O)c(O)c2ccccc21 | 95.7%
6 | Cc1ccc(N/C=C/C(=O)c2ccccc2)cc1C | 142% (active)
7 | CN(c1ccc(C(=O)NCCC2=CCCCC2)cc1)S(C)(=O)=O | 158% (active)
8 | c1ccc(CN2CCC(N=C3NN=C(c4ccc5c(c4)OCCO5)CS3)CC2)cc1 | 114%
9 | CNc1nc(Nc2ccc(C)c(Cl)c2)nc(N)c1[N+](=O)[O-] | 142% (active)
10 | Cn1c(=N)n(CC(O)c2cccs2)c2ccccc21 (configuration not stated) | 95.5%
11 | C=CCn1c(SCC(N)=O)nnc1-c1cc2c(s1)CCC(CC)C2 (configuration not stated) | 121%
12 | O=C(Nc1ccc2c(c1)OCCO2)c1ccc(Cl)c(S(=O)(=O)N2CCCCC2)c1 | 96.8%
13 | CCOC(=O)NC(=O)C(=CNc1cccc(OC)c1)C(=O)NC(=O)OCC | 93.9%
14 | COc1ccc(/C=C2/SC(=O)N(CCCCCC(=O)Nc3ccccc3C(=O)O)C2=S)cc1 | 102%
15 | COC(=O)C1=C(C(=O)OC)C(c2cc([N+](=O)[O-])ccc2O)c2sc(=O)[nH]c2S1 (configuration not stated) | 98.4%
16 | O=C(NCc1ccccn1)c1cc(Br)ccc1Cl | 104%
17 | CC(/C=N/NC(=O)c1cc(-c2ccc3ccccc3c2)n[nH]1)=C\c1ccco1 | 131% (active)
18 | Cc1cccc(CSc2ccc(-c3cccs3)nn2)c1 | 130% (active)
19 | COc1cccc2sc(Nc3nc(C)c(C(C)=O)s3)nc12 | 112%
20 | COc1ccc(C2=NN(c3nc4ccccc4s3)C(=O)C2)cc1 | 101%
21 | COc1ccc(-c2noc(-c3ccc(C)cc3)n2)cc1 | 133% (active)
22 | COc1ccc(C(=O)Nc2nc(-c3ccc(S(=O)(=O)N4CCOCC4)cc3)cs2)cc1 | 85.1%
23 | Cc1cccc(NC(=O)c2ccccc2NC(=O)C(C)(C)C)n1 | 95.8%
24 | COc1ccc(S(=O)(=O)N2CCN(C(=O)c3cc(C)oc3C)CC2)cc1 | 90.8%
25 | COc1ccc(-c2nc(-c3ccccc3)no2)c(OC)c1 | 43.8%

Row | SMILES | activation (% of control)
26 | COc1ccc2c(c1)CCc1c(C(=O)N3CCCC3)noc1-2 | 131% (active)
27 | Cc1ccc(N=Cc2c(O)n(-c3nccs3)c(=O)c3ccccc23)c(C)c1 | 105%
28 | Cc1ccc(S(=O)(=O)NCCc2nnc3ccc(SCc4cccnc4)nn23)cc1 | 99%
29 | C#CCSc1nnc(-c2sc3ccccc3c2Cl)o1 | 140% (active)
30 | Cn1c(=NC(=O)c2ccco2)sc2cccc(F)c21 | 135% (active)
31 | C/C(=C/C(=O)N1CCN(C)CC1)C(=O)O | 88.6%
32 | CN(C(=O)COc1ncnc2c1cnn2-c1ccccc1)C1CCCCC1 | 94.4%
33 | O=C(Cc1cccs1)Nc1nnc(C2CC2)s1 | 90.1%
34 | CCN(/N=C/c1ccccc1)c1cc(=O)n(C)c(=O)[nH]1 | 98.7%
35 | Cc1nc([N+](=O)[O-])cn1CC(=O)Nc1ccc2c(c1)OCO2 | 101%
36 | Cc1cc2nc(-c3ccc(NC(=O)c4cccnc4)cc3)oc2cc1C | 137% (active)
37 | CCOC(=O)c1ccc(NC2Nc3cc(C)nn3S2)cc1 (configuration not stated) | 102%
38 | Cc1ccc(N(Cc2cc3ccccc3[nH]c2=O)C(=O)c2cccs2)cc1 | 91.2%
39 | Cc1ccc(COc2ccc(C(=O)NN)cc2)cc1 | 116%
40 | CCOC(=O)c1c(CN(C)C)n(-c2ccccc2)c2cc(Br)c(O)cc12 | 101%
41 | N#Cc1c(NC(=O)C2CC(Cl)=CCC2C(=O)O)sc2c1CCCCC2 (configuration not stated) | 103%
42 | Cc1nc(N2CCOCC2)nc2c1CCCC2 | 98.4%
43 | O=C(CS(=O)(=O)Cc1ccccc1)NCC1CCCO1 (configuration not stated) | 94.5%
44 | CCOc1ccc(C(=O)NC2CCN(CC(=O)NCc3cccs3)CC2)cc1 | 105%
45 | CCN(CC)c1ccc(C(=O)OCC(=O)c2ccco2)cc1 | 149% (active)
46 | O=C(Nc1ccc(Cl)cn1)Nc1cccs1 | 123%
47 | C/C(=N\NS(=O)(=O)c1ccc(Br)cc1)c1cccs1 | 95.4%
48 | CCn1c(CSc2nc(C)cc(C)n2)nnc1SCC(N)=O | 103%
49 | CC(C)(C)C(=O)NCCCNc1ccc([N+](=O)[O-])cc1 | 112%
50 | O=C(COC(=O)Cn1cnc2ccccc21)Nc1cccc2c1C(=O)c1ccccc1C2=O | 104%

Row | SMILES | activation (% of control)
51 | CCC(O)C1CCN(Cc2cn(-c3ccc(OC)cc3)nc2-c2cccc(F)c2)CC1 (configuration not stated) | 107%
52 | Cc1ccsc1C(=O)N/N=C/c1ccc([N+](=O)[O-])cc1 | 146% (active)
53 | Cc1ccc(C2=Nc3c(ccc4ccccc34)C(c3ccncc3)=NN2)cc1 | 37.3%
54 | CC1COc2ccccc2N1C(=O)c1cccnc1Cl (configuration not stated) | 98.3%
55 | COc1ccc(-c2nnc3ccc(SCc4ccccc4)nn23)cc1 | 96.5%
56 | O=C(O)c1ccc(NC(=O)C2CCCCC2)cc1 | 99.3%
57 | CCCC/C(C)=N/NC(=O)NC1CCCCC1 | 102%
58 | Cc1ccccc1-c1nc(C#N)c(NCc2ccco2)o1 | 98.1%
59 | CN(CCOc1ccc(Br)cc1)CC(=O)Nc1cccc(S(=O)(=O)NC2=NCCC2)c1 | 97.5%
60 | CN(Cc1cccc2ncccc12)C(=O)CC1C(=O)NCCN1Cc1ccc(F)cc1 (configuration not stated) | 98.1%
61 | Cc1ccc(NC(=S)Nc2ncccc2C)c(C)c1 | 134% (active)
62 | COc1ccc(-n2ncc3c(N4CCCc5ccccc54)ncnc32)cc1 | 187% (active)
63 | COc1ccc(N=C2SC(C(=O)Nc3ccc(F)cc3)CC(=O)N2C)cc1 (configuration not stated) | 88.3%
64 | CC(C)C(NC(=O)c1ccc(Cl)cc1)C(=O)O (configuration not stated) | 110%
65 | COc1ccc(-c2csc(Cc3nc(O)cs3)n2)cc1 | 221% (active)
66 | Cc1ccccc1NC(=O)NNC(=O)OC(C)(C)C | 103%
67 | CN(Cc1ccccc1)C(=O)CCc1ccccc1 | 104%
68 | Cc1noc(C)c1CCC(=O)O | 95.1%
69 | CNC(=S)Nc1ccc([N+](=O)[O-])cc1 | 96.9%
70 | CC(=O)Nc1ccc(S(=O)(=O)Nc2nccc(/C=C/c3ccccc3F)n2)cc1 | 98.1%
71 | COc1ccc(-c2noc(CSc3ccc(C)cc3)n2)cc1 | 102%
72 | CCN1CCN(C(C(=O)NC2CCCC2)c2cc3c(cc2[N+](=O)[O-])OCO3)CC1 (configuration not stated) | 107%
73 | CCOc1nc(-c2ccc(OC)cc2)ccc1-c1noc(-c2cc(OC)c(OC)c(OC)c2)n1 | 102%
74 | CC(=O)c1cccc(NC(=O)[C@@H](NC(N)=O)C(C)C)c1 | 98.5%
75 | CCc1ccc(C2C(C#N)=C(N)N(N(C)C)C3=C2C(=O)CCC3)s1 (configuration not stated) | 105%

Row | SMILES | activation (% of control)
76 | COc1ccc(NC(=O)CN2C(=O)C(c3ccccc3)=NC23CCCCCC3)cc1OC | 104%
77 | COc1ccc2nc(NC(=O)c3ccc(Br)s3)sc2c1 | 158% (active)
78 | O=C(c1ccc(C(F)(F)F)cc1)C1CCCN(C(=O)c2csnn2)C1 (configuration not stated) | 87.3%
79 | Cc1c(/C=N/N2C(=O)C3C4C=CC(C4)C3C2=O)c2ccccc2n1C (configuration not stated) | 90.4%
80 | O=C(Nc1nnc(C2CC2)s1)c1ccccn1 | 129% (active)
81 | COc1cc([C@H](Cc2ccccc2)NC(C)=O)oc(=O)c1 | 96.8%
82 | CN(C)c1ccc(C=NCCc2ccc(S(N)(=O)=O)cc2)cc1 | 101%
83 | Cn1cc(CN2CCC(C(O)CCc3ccccc3)CC2)c(-c2ccccc2F)n1 (configuration not stated) | 97.4%
84 | CCn1ncc(CNC(=O)C2(C)CC2(Br)Br)c1C (configuration not stated) | 90%
85 | c1ccc(-c2noc(-c3cccs3)n2)nc1 | 104%
86 | CCN(CC)CC(=O)Nc1sc2c(c1C(=O)c1ccccc1C)CCC2 | 100%
87 | CC(C)(C)NC(=O)Cn1nnc(-c2ccccc2Cl)n1 | 142% (active)
88 | Cc1ccc(NC(=O)CCOc2ccccc2)cc1S(=O)(=O)Nc1ccccc1Cl | 98.8%
89 | Cc1cc(=O)oc(C)c1C(=O)N1CCCCC1 | 104%
90 | O=C(N/N=C/c1ccc2c(c1)OCO2)c1ccc(Cn2cc([N+](=O)[O-])cn2)o1 | 109%
91 | CCOC(=O)C1(CCOC)CCN(Cc2ccc(C(=O)OC)cc2)CC1 | 106%
92 | Cn1c(=O)n(Cc2ccco2)c(=N)c2c3c(sc21)CCCC3 | 103%
93 | CCOc1ccc2nc(SC(CC)C(=O)Nc3cc(C)on3)sc2c1 (configuration not stated) | 86.5%
94 | CCn1c(C(C)C)n[nH]c1=S | 103%
95 | O=C1c2ccccc2NC(c2ccc(-c3cccc(Cl)c3)o2)N1O (configuration not stated) | 132% (active)
96 | Cc1ccc(NC(=O)CSc2nnc(COc3ccccc3C)o2)cc1 | 103%
97 | COc1cc(OC)cc(C(=O)N[C@H](C(=O)Nc2nc3ccccc3[nH]2)C(C)C)c1 | 96.1%
